In PubChem BioAssay (NCI):
About 79,000 compounds went through this panel and 15% of them were active in at least one assay; those are over-represented in the sample as a whole. Activity calls are given as the source filed them. Cut-off read from the data, not from the text of the source: active = growth inhibition above about 70%; inactive = the rest.

Test: NCI Yeast Anticancer Drug Screen. Data for the mlh1 strain (AID 171);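 note: 0% = growth of vehicle-treated control cultures of the same strain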
Details: S. cerevisiae mlh1 strain growth inhibition, stronger effect = higher value
Protocol: Growth inhibition of yeast strains with defined genetic alterations is measured as a screen for potential anti-cancer activity. Selected strains with alterations in DNA damage repair or cell cycle control were exposed to compounds and growth inhibition was measured relative to vehicle treated controls. The strain used in this assay is mlh1

Measured: growth inhibition

CCC(=O)Nc1ccc(N=NN(C)C)cc1
active: at 100.0 µM 99%
inactive: at 1.2 µM -13% | at 3.7 µM -10% | at 11.0 µM -10% | at 33.0 µM 19%

Cc1nc2sc3c(c2c(=O)o1)CCCC3
inactive: at 1.2 µM 1% | at 3.7 µM -3% | at 11.0 µM 5% | at 33.0 µM 2% | at 100.0 µM 2%

O=C1Oc2ccccc2C(=O)/C1=C/N1C(=O)N/C(=C\c2ccccc2Br)C1=O
inactive: at 1.2 µM 0% | at 3.7 µM 5% | at 11.0 µM 12% | at 33.0 µM 43%
active: at 100.0 µM 97%

Nc1ccc(N=Nc2ccc(-c3ccc(O)cc3)cc2)c2ccc(S(=O)(=O)O)cc12
inactive: at 1.2 µM 3% | at 3.7 µM 3% | at 11.0 µM 6% | at 33.0 µM -19% | at 100.0 µM 18%

O=C(C(Cl)=C(N1CCCCC1)N1CCCCC1)C(Cl)Cl
inactive: at 1.2 µM -2% | at 3.7 µM -4% | at 11.0 µM 2% | at 33.0 µM 0% | at 100.0 µM 1%

NC(=S)N1N=C2c3ccccc3CC[C@@H]2[C@@H]1c1ccccc1
inactive: at 1.2 µM -31% | at 3.7 µM -25% | at 11.0 µM -8% | at 33.0 µM 23%
active: at 100.0 µM 88%

O=C1C=CC(=Nc2cccc3c2-c2ccccc2C3=O)O1
active: at 11.0 µM 84% | at 33.0 µM 99% | at 100.0 µM 99%
inactive: at 1.2 µM 7% | at 3.7 µM 18%

Cc1ccnc2c(O)cccc12
inactive: at 1.2 µM 14%
active: at 3.7 µM 99% | at 11.0 µM 99% | at 33.0 µM 100% | at 100.0 µM 99%
